# Assay results from PubChem BioAssay AID720553 (National Center for Advancing Translational Sciences (NCATS), 2013).
# Among all 340,000 compounds or so, about 3,300 (0.97%) were called active. This excerpt belongs to a sample that is enriched for actives. Values without a mark were called inactive.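 The calls were made as follows: active = maximum activity change below -70%; inconclusive = maximum activity change from -70% to -50%; inactive = maximum activity change above -50%.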
# System: Potassium voltage-gated channel subfamily H member 2, brain isoform KCNH2 3.1 (human)
# Assay: qHTS for Inhibitors of KCHN2 3.1: Mutant qHTS
# Conditions: U2OS KCNH2 3.1, thallium flux FluxOr; hits give low values
# In short: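 U2OS cells transduced with KCNH2 3.1 mutant virus (1.77 x 10^8 /mL, 4 h), plated overnight at 37 C, loaded 45 min with FluxOr dye plus Red40 quencher. Thallium flux rate constant from kinetic reads after stimulation buffer, normalised to controls.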
# % is scaled to controls: 0 for no effect and ±100 for the full control effect.
row,SMILES,activity change
1,CC1(C2CC2)NC(=O)N(CC(=O)N2CCN(c3ccccc3F)CC2)C1=O (stereo not given),3.05%
2,COc1ccc(NC(=O)N(C)C[C@H]2Oc3ncc(C#C[C@@H](C)O)cc3C(=O)N([C@H](C)CO)C[C@H]2C)cc1,-1.97%
3,COc1ccccc1C(=O)NC(=S)Nc1ccc(N2CCOCC2)cc1,6.65%
4,O=C(COC(=O)c1ccc(F)cc1)Nc1ccc2c(c1)OCO2,-1.18%
5,COc1ccc(S(=O)(=O)N2CCCCC2)cc1C(=O)NC1CCS(=O)(=O)C1 (stereo not given),26.3%
6,O=C(N=C1SC2CS(=O)(=O)CC2N1Cc1ccccc1)c1ccccc1 (stereo not given),-10.6%
7,CC(C)C(=O)Nc1cccc(NC(=O)c2ccc([N+](=O)[O-])cc2Cl)c1,18.7%
8,CC1(C)OC(=O)C2=C(CC(c3ccccc3)OC2CCc2ccccc2)O1 (stereo not given),-4.16%
9,CN(Cc1ccccc1)C(=O)CCC1CCN(C(=O)c2ccco2)CC1,-7.93%
10,COCCn1c(SCC(=O)Nc2ccc(F)cc2F)nc2c(c1=O)SCC2,-5.38%
11,CC(C)(C)n1nnnc1C(c1ccc(Cl)cc1)N1CCSCC1 (stereo not given),-3.03%
12,O=C(NCc1ccccc1CN1CCCC1)c1cccc(S(=O)(=O)Nc2ccc(F)cc2)c1,-81.1% (active)
13,CCOc1ccc(C2c3[nH]c4ccccc4c3CCN2Cc2cn(CC)nc2C)cc1 (stereo not given),-7.11%
14,O=C(Nc1sc2c(c1C(=O)O)CCC2)c1ccccc1F,-113% (active)
15,Cc1csc(SCC(=O)Nc2ccc(C)c(S(=O)(=O)N(C)C)c2)n1,-4.71%
16,N#Cc1ccc(CN2CCN(CC(=O)Nc3ccccc3C(=O)NC3CC3)CC2)cc1,-103% (active)
17,Cc1sc2nc(-c3ccccc3F)oc(=O)c2c1C,9.16%
18,O=C(Nc1cccc(NC(=O)c2ccccc2[N+](=O)[O-])c1)c1ccccc1Cl,-165% (active)
19,COc1ccc(C2=NS(=O)(=O)N(C)C(C(=O)NC(C)c3ccccc3)=C2)cc1 (stereo not given),-85% (active)
20,CSCCC(NC(=O)COc1ccccc1)C(=O)OCCOc1ccc(F)cc1 (stereo not given),-11.8%
21,Cc1cccc(C(=O)OCC(=O)Nc2sccc2C(N)=O)c1C,0.26%
22,O=C(OCc1cn([C@H]2C[C@H](c3ccccc3)N(C(=O)c3cccs3)C[C@@H]2O)nn1)c1ccccc1,-26.8%
23,C[C@H]1CN([C@@H](C)CO)C(=O)CCCn2cc(nn2)CO[C@@H]1CN(C)S(=O)(=O)c1cccc(C#N)c1,-14.5%
24,CCOC(=O)CSc1nc(N2CCOCC2)c2c(c1C#N)CC(C(C)C)OC2 (stereo not given),9.26%
25,CC(=O)Nc1c(-c2ccc(C)cc2)nc2ccc(Cl)cn12,2.86%
26,O=C(COC(=O)CCc1c[nH]c2ccccc12)Nc1cccc(Cl)c1,-6.53%
27,CCOC(=O)CSc1nc2c(c(=O)n(Cc3ccccc3Cl)c(=O)n2C)n1C,-10.8%
28,Cc1csc(=O)n1CCC(=O)OCC(=O)Nc1ccc(N2CCOCC2)cc1,26.4%

row,SMILES,activity change
1,COc1cccc(-n2c(SCC(=O)NC3CCCCC3)nc3n[nH]c(C)c3c2=N)c1,13.7%
2,O=C(O)c1ccccc1Cc1ccc(F)c2ccccc12,1.01%
3,CSCCC(NC(=O)COc1ccccc1)C(=O)N1CCN(c2cccc(C(F)(F)F)c2)CC1 (stereo not given),-70% (active)
4,COCCCn1c(C(=O)NC2CCCCC2)cc2c(=O)n3cccc(C)c3nc21,5.72%
5,CCC1CCC2(CC1)NC(=O)N(CC(=O)Nc1ccc(OC)cc1)C2=O (stereo not given),10.2%
6,CCOc1cc(/C=N/NC(=O)CN2CCCCC2)ccc1O,1.68%
7,CCCCC(=O)Nc1ccc(C(=O)Nc2cc(C(F)(F)F)ccc2Cl)cc1,-83.7% (active)
8,CSc1ncnc2c1ncn2CCCNCC(C)c1ccccc1 (stereo not given),6.46%
9,COc1ccc(C(C)(C)C)cc1NC(=O)CN(C)C1=NS(=O)(=O)c2ccccc21,-5.7%
10,CC1(C(=O)OCC(=O)Nc2ncc(Cl)cc2Cl)CC1(Cl)Cl (stereo not given),0.747%
11,CSC1=NN(c2ccccc2)CN(c2ccccc2)N1C,-1.49%
12,Cc1cccc(S(=O)(=O)N(C)C[C@H]2OCc3cnnn3CCCC(=O)N([C@@H](C)CO)C[C@H]2C)c1,36.2%
13,COc1ccc(CCNC(=O)COC(=O)C2CC2C)cc1 (stereo not given),5.06%
14,CC1=C(C(=O)N2CCOCC2)CC(CC(=O)NCCN2CCOCC2)C(=O)N1CCC1=CCCCC1 (stereo not given),16%
15,Cc1ccc(C(=O)OCC(=O)NC2CCCCCCC2)cc1C,8.83%
16,CCCN1Cc2cccc(C(=O)NCc3ccccc3)c2C1=O,-73.5% (active)
17,Cc1noc(/C=C/c2ccco2)c1S(=O)(=O)N1CCC(C(=O)Nc2ccc(Cl)cn2)CC1,-73.5% (active)
18,NC(=O)Cc1nc2scc(-c3ccc(Cl)cc3)c2c(=O)[nH]1,-145% (active)
19,COc1ccc2nc(-c3ccccn3)ccc2c1,6.65%
20,COc1ccccc1NC(=O)CCN1CCN(c2ccc(Cl)cc2)CC1,-5.85%
21,Cc1ccc(S(=O)(=O)N(C)C)cc1NC(=O)/C=C/c1cccs1,-14.2%
22,COc1ccc(NC(=O)CCCC2CCCCC2)c(OC)c1,8.96%
23,Cc1ccccc1C#CC1=CC(=O)CC(C)(C)C1,-7.29%
24,O=C(COc1ccc([N+](=O)[O-])cc1Cl)Nc1ccc2[nH]c(=O)[nH]c2c1,-113% (active)
25,COCCN1Cc2cccc(C(=O)Nc3ccccc3OC)c2C1=O,-4.17%
26,CCOC(=O)C1CCN(C(=O)c2ccc3c(=O)n4nc(Nc5ccccc5CC)sc4nc3c2)CC1,-6.19%
27,COc1cccc(NC(=S)N(CCc2c(C)[nH]c3ccccc23)Cc2ccco2)c1,-11%
